Measured values published in ChEMBL document CHEMBL3988442, “University of Dundee, Small-Polar-MMV Screening Library” (2021).
Screen size: about 48,000 compounds; about 13,000 (27%) showed an effect of 50% or more. The list shows a part of the results.

tested on: Wolbachia pipientis; assay: Anti-Wolbachia Cell-Based Screen; assay type: functional; design: scale not given: in the data most compounds retested in dose-response had high values; settings: 5 µM

| SMILES | Percent Effect |
| --- | --- |
| Cc1nc(-c2ccc(F)cc2)nc2c1CCN(C(=O)CN(C)C)CC2 | 3.588% |
| O=C(CC1CC1)N1CC[C@H]2OCC[C@@]2(COc2ncccc2F)C1.O=C(O)C(F)(F)F | 5.049% |
| CCOc1ccc(NC(=O)N2CCOC(C(N)=O)C2)cc1C (stereo not drawn) | 95.69% |
| COCCO[C@H]1CCN(C(=O)c2cnoc2C)[C@H]1Cc1cnn(C)c1 | -37.67% |
| CCc1nc(CN2CCCN(C(=O)c3cncnc3C)CC2)cs1 | 14.37% |
| CN1CCC(CN2CCC3(CCCN(Cc4ccoc4)C3)C2=O)CC1.O=C(O)C(F)(F)F.O=C(O)C(F)(F)F (stereo not drawn) | 107.1% |
| COc1cccc2c1OCC(C(=O)N1CCN(CCS(C)(=O)=O)CC1)C2 (stereo not drawn) | -9.844% |
| Cc1ccc(CCCC(=O)N2CCC(=O)Nc3cccnc32)s1 | 9.523% |
| CCn1c(C)cc(C(=O)N2CCCC(n3ccnc3C)C2)c1C (stereo not drawn) | 101.9% |
| Cc1cc(C)n(C2CN(CC(=O)N3CCOCC3)C2)n1 | -1.985% |
| CCN(Cc1nc(COC)no1)C[C@]1(O)CCCN2CCCC[C@@H]21 | -7.865% |
| Cc1nc(C)c(C(=O)N2Cc3cc(F)ccc3CC2C)o1 (stereo not drawn) | -9.907% |
| COCc1nc(C(=O)N2CCN(Cc3cc(C)on3)CC2)cs1 | -18.23% |
| Cc1nc(C)n(CC2CCCN(c3ncnc4ccccc34)C2)n1 (stereo not drawn) | 143.5% |
| Cc1cnn(CC2CCCN2C(=O)c2cccc(F)c2F)c1 (stereo not drawn) | 121.1% |
| COCCNC(=O)C1CN(Cc2ccsc2)Cc2ccnn2C1 (stereo not drawn) | 3.328% |
| Cc1cccc(N2CCN(c3ccn4c(=O)[nH]nc4n3)CC2)c1C | -10.93% |
| COCC(=O)NCCSCCOc1cccc(Br)c1 | 5.807% |
| Cc1ccccc1CS(=O)(=O)NCCCN1CCCC1 | -20.74% |
| O=C(CNC(=O)c1cnc2ccccc2c1O)NCCn1ccnc1 | -3.022% |
| Cc1cnn(CC2CCCN2C(=O)c2cc3ccccc3[nH]2)c1 (stereo not drawn) | 2.697% |
| COCc1ncn2c1CN(S(=O)(=O)c1ccc(C)cc1)CC2 | -7.243% |
| Cc1cnn(CC2CN(Cc3cccc(OC(C)C)c3)CCO2)c1 (stereo not drawn) | 92.31% |
| Cn1nc(CN2CCCC2)c2c1CN(C(=O)c1ccc[nH]1)CC2 | -10.94% |

| SMILES | Percent Effect |
| --- | --- |
| CN(C)C(=O)CO[C@H]1CN(Cc2ccoc2)[C@@H]2COC[C@H]12.O=C(O)C(F)(F)F | 107.9% |
| COCCOc1ccc(NC(=O)N(CCCO)CC(C)(C)C)cn1 | 7.116% |
| COCC1Cn2nnc(-c3cnn(C)c3)c2CN1Cc1cccs1.O=C(O)C(F)(F)F (stereo not drawn) | 105.4% |
| CCN1CCN(CCC(=O)NC2CC(c3cccc(Cl)c3)C2)CC1 (stereo not drawn) | -7.949% |
| CNC(=O)c1[nH]nc2c1CN(c1cc(C3CCCNC3)nc(C)n1)CC2 (stereo not drawn) | -2.336% |
| CCCNC(=O)NCc1nc(C)c(C)o1 | -5.382% |
| CN(C(=O)Cn1nc(-c2ccc(F)cc2)oc1=O)C1CCS(=O)(=O)C1 (stereo not drawn) | -25.19% |
| COc1cc(N2CC[C@@H](OC)[C@@H]2Cc2ccccc2)ncn1 | 2.999% |
| CCc1ccsc1C(=O)NC(C#N)CC (stereo not drawn) | 105.4% |
| CCC(CC)c1cc(CNC(=O)N2CCC(n3cncn3)CC2)on1 | -7.222% |
| O=C(O)C(c1ccc2c(c1)OCO2)N1CCCCCC1 (stereo not drawn) | 23.77% |
| COCC[C@]1(O)CCN(c2ncc(Cl)cc2F)C[C@H]1C | -5.057% |
| Cc1noc(C)c1CC(=O)N1CCCC(Cn2ccnc2C)C1 (stereo not drawn) | 108.2% |
| Cc1n[nH]cc1CNCc1cccc(OCC(F)(F)F)c1.Cl | -11.93% |
| O=C(c1ccc(-n2ccnc2)cc1)N1CCN(c2cnccn2)CC1 | 1.028% |
| Cc1cc(=O)[nH]c(-n2nc(C)c(CCC(=O)NCc3cccs3)c2C)n1 | 127.2% |
| Cn1c(CN2CCN(c3cccnc3)CC2)cc2ccccc21 | 39.54% |
| O=C(O)CCc1cccc(C2CCCN2Cc2ccc(F)c(F)c2)n1 (stereo not drawn) | -6.193% |
| COc1ccccc1N(C)S(=O)(=O)c1cc(C(=O)O)cs1 | 22.41% |
| Cn1nccc1NC(=O)Cn1ccc(-c2ccc3c(c2)OCO3)n1 | 132.1% |
| CCN(CC1CCOC1)C(=O)c1cc(OC)c2c(c1)OCCO2 (stereo not drawn) | -3.228% |
| Cc1cc(C)n(CC2CCCN2C(=O)c2ccc(N(C)C)nn2)n1 (stereo not drawn) | 107% |
| COc1cc(NC(=O)CCn2nc(-c3cccs3)oc2=O)cc(OC)c1 | 106.6% |
| COc1cccnc1NC(=O)COc1c(C)cccc1C | -5.049% |

| SMILES | Percent Effect |
| --- | --- |
| CCOCCN1CCN(Cc2nnc(C3CC3)o2)CC1 | -12.93% |
| Cc1cccc(C)c1C(=O)N1C[C@@H](CN2CCOCC2)[C@@H](CO)C1 | -12.05% |
| CCc1nc(CC(=O)N2CCC(C(=O)N(CC)CC)CC2)cs1 | 9.803% |
| Cc1ccc(O)c(CN2CCCCC2CCN2CCOCC2)c1 (stereo not drawn) | 102.9% |
| Cc1cccnc1CNC[C@H]1Cn2cc(-c3ccccc3)nc2CO1 | 6.747% |
| Cc1ccccc1OC1CCN(CC(=O)Nc2c(C)nn(C)c2C)CC1 | 133% |
| OCc1csc(N2CCN(Cc3cccc(F)c3)CC2)n1 | -8.687% |
| O=C(c1nc(Cc2c[nH]c3ccccc23)no1)N1CCCCC1 | 107.9% |
| CCS(=O)(=O)N(C)C1CCN(c2cccc(F)c2C(C)=O)CC1 | 1.671% |
| CCNc1ncc(C)c(-c2cnn(C)c2)n1 | 108.7% |
| Cl.Cl.c1cnc(NCc2cncc3c2CCN(Cc2ccsc2)C3)nc1 | 10.62% |
| Cc1nc(=O)c2ccccc2n1C1=CCN(CC(=O)NC(C)C)CC1 | 121.8% |
| CN1CCOC(C(=O)N2CCC3(CCCCC3)C2)C1 (stereo not drawn) | 13.97% |
| O=S(=O)(C1CC1)N1CC[C@H](OCC2CC2)[C@@H]1Cc1ccncc1 | -12.77% |
| O=C(O)C(F)(F)F.O=C([C@@H]1CCO[C@@H]2CCN(CCc3ccccc3)C[C@@H]21)N1CCCC1 | 117.3% |
| O=C(O)C(F)(F)F.O=C(c1cnccn1)N1CCOC2(CCCN(c3ncccc3F)C2)C1 (stereo not drawn) | 105% |
| Cc1ccnc(C(NC(=O)c2oc(C)nc2C)C2CC2)n1 (stereo not drawn) | -17.11% |
| O=C(NCCNC(=O)c1ccc(Br)cc1)c1ccc(O)cc1 | 3.17% |
| COc1ccnc(N2CCC(OCCN3CCCCC3)C2)n1 (stereo not drawn) | -2.392% |
| NC(=O)c1ccc(N2CCCCC2)c(NC(=O)c2ccc(Br)cc2)c1 | 7.886% |
| CN(C)C(C(=O)NCC1(O)CCCCC1)c1cccc(F)c1 (stereo not drawn) | 11.81% |
| CN1CCN(Cc2noc(CC3CCc4ccccc43)n2)CC1 (stereo not drawn) | 3.539% |
| CCN(Cc1ccc2c(c1)OCCO2)S(=O)(=O)N(C)C(C)C | -1.208% |
| Cc1nc(C2CCCN2CC(=O)N2CCCc3ccccc32)no1 (stereo not drawn) | -7.265% |

| SMILES | Percent Effect |
| --- | --- |
| CCc1nc(NC(=O)NCCc2scnc2C)nn1C | 3.208% |
| CCc1nnc2n1CCN(C(=O)c1csc(-c3cnn(C)c3)n1)C2 | -10.57% |
| Cc1ccsc1-c1nccn1CCN1CCCCC1CO (stereo not drawn) | 8.185% |
| CS(=O)(=O)NCC(=O)NC1(c2ccc(Cl)c(Cl)c2)CC1 | -6.64% |
| COc1cc(C)c(NC(=O)CCn2cccc2)cc1OC | 27.33% |
| Clc1ccc(N2CCC(C3CCN(Cc4cccnc4)CC3)C2)nc1 (stereo not drawn) | 4.175% |
| Cc1nc(Cn2cc(C#N)c(=O)c3ccccc32)no1 | -5.414% |
| CCc1nc(CN(C)C2CCN(CCc3ccccn3)C2)no1 (stereo not drawn) | 16.6% |
| CC(=O)N1CCO[C@@H]2CN(S(=O)(=O)c3ccc(C)cc3)CC[C@@H]2C1 | 106.7% |
| CC(C)N1CC2(CCC1=O)CCN(C(=O)c1cc(F)ccc1Cl)CC2 | -13.76% |
| CNc1nc(N2CCN(Cc3ccsc3)C(CCO)C2)nc2c1CCC2 (stereo not drawn) | -11.96% |
| Cc1nc(C(NC(=O)CN(C)C(C)C)c2ccccc2F)no1 (stereo not drawn) | -8.62% |
| Cc1c(C2N3C[C@]4(C(C)C)CN2C[C@](C(C)C)(C3)C4=O)[nH]c(=O)[nH]c1=O (stereo partly drawn) | 123.1% |
| CCc1nonc1NC(=O)C(C)Oc1ccccc1F (stereo not drawn) | -3.063% |
| COc1ccccc1C(=O)Nc1cc(CC(C)C)nn1C | 100.2% |
| CC(C)c1nccn1C(C)C(=O)NC1Cc2ccccc2C1 (stereo not drawn) | 10.2% |
| CC(C)CC(NC(=O)c1ccc[nH]1)C(=O)N1CCC(CO)CC1 (stereo not drawn) | 4.263% |
| CC(C(=O)NCCOc1ccc2c(c1)OCO2)n1cncn1 (stereo not drawn) | 5.572% |
| Cc1noc(C2CCN(C(C)c3nc(C(C)(C)C)no3)CC2)n1 (stereo not drawn) | 4.561% |
| CC1CCN(S(=O)(=O)N2CCn3cccc3C2C)CC1 (stereo not drawn) | -8.051% |
| O=C1N(C2CCCCC2)CCCC12CCN(S(=O)(=O)c1cccnc1)C2 (stereo not drawn) | 14.14% |
